Myeloid diff MLP: promotes myeloid progenitor differentiation; ER-HoxA9 myeloid progenitors, lysozyme-GFP differentiation, flow cytometry; calls only at 10 µM; 1% of 360,000 active;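 active = normalized GFP-positive differentiation at or above the plate's own cutoff, the solvent-only control mean plus 3 SD; inconclusive = no clear call, values can overlap the other calls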;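 note: cells exposed to compound for four days before flow analysis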
RTF Ca sens inh: cardiac RTF calcium desensitization. P19429+P45379. IANBD-labeled cardiac RTF, Ca2+ fluorescence. inhibition, % at 7.15 µM. 0.12% of 340,000 active;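 active = inhibition above the mean inhibition of all tested compounds plus 3 SD, cut at about 17% in these data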;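 note: assay run at fixed EC70 calcium of 1.6 mM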
CRFBP-R2 agonist: agonists of human CRF-binding protein/CRF-R2 receptor complex | HEK293 CRF-R2/CRF-BP, calcium dye fluorescence (FLIPR); percent of saturating CRF peptide response | activation, % at 13.2 µM | 0.46% of 350,000 active | AID 588473;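 active = activation of at least 50%, plus an integration ratio under a set limit after plate pattern correction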
cardiac RTF act: cardiac RTF calcium sensitization | IANBD-labeled TnC RTF fluorescence at EC20 calcium; 0% EC20 calcium, 100% full calcium | activation, % at 7.2 µM | 0.24% of 340,000 active | AID 493008;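 active = activation above the mean over all tested compounds plus 3 SD, cut at about 30% in these data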;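 note: rise in fluorescence read as greater calcium sensitivity of cardiac thin filaments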
CRFR2-BP antag: CRF-BP/CRF-R2 complex antagonism; 0.59% of 350,000 active; AID 588475; HEK293 CRF-R2/CRF-BP, CRF-induced calcium fluorescence; inhibition, % at 11.8 µM;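 active = inhibition of the ligand-induced calcium signal above about 50% at the single tested concentration, limit read from the data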
Myeloid diff: promotes myeloid progenitor differentiation; calls only; 2% of 2,300 active; ER-HoxA9 myeloid progenitors, GFP/Mac1 double-positive flow; shares compounds with Myeloid diff MLP; AID 651706;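 active = share of green or green-and-red cells above 9 and 9% in run 1 or 4 and 3% in run 2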
GFP autofluor: flagged as fluorescent in myeloid differentiation counter-screen; 7.4% of 2,300 active; ER-HoxA9 myeloid progenitors, no estrogen, GFP autofluorescence flow cytometry; vehicle wells 0%, positive control 100%; AID 651707; fluorescence response, % (concentration not given with the values); shares compounds with Myeloid diff MLP;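 active = over 5% cells positive for green fluorescent reporter, or over 2% positive for both it and APC stain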
Calls only; 0 = inactive; ? = inconclusive; - = no result given; + = active, no number. In the library only some 2.2% were active in any assay of this set; here they are far more common.

SMILES	Myeloid diff MLP	RTF Ca sens inh	CRFBP-R2 agonist	cardiac RTF act	CRFR2-BP antag	Myeloid diff	GFP autofluor
Cc1ccc(-c2noc(-c3c(C)noc3C)n2)cc1	0	0	0	0	0	-	-
COC(=O)c1c(NC(=O)CSc2nnnn2-c2ccccc2)sc2c1CCC(C(C)(C)C)C2 (stereo not drawn)	0	0	0	0	0	0	0
O=c1oc(-c2cccs2)nc2c1cnn2-c1ccccc1	0	0	0	0	0	0	0
COc1ccc(-c2nc(NC(=O)C3=NN(c4cccc(C)c4)C(=O)CC3)sc2C)cc1	0	0	0	0	0	-	-
Cc1nn(C)c(N)c1[N+](=O)[O-]	0	0	0	0	0	-	-
COc1cccc(NC(=O)Nc2ccc(Cc3ccncc3)cc2)c1	+	0	0	0	0	0	0
Cc1cc(C)c(S(=O)(=O)c2cccc(Br)c2C)c(=O)[nH]1	0	0	0	0	0	-	-
CN(C)S(=O)(=O)c1cccc(C(=O)NC(=S)N(CCC#N)Cc2cccnc2)c1	0	0	0	0	0	0	0
CNC[C@H]1Oc2ccc(NC(=O)C3CCCCC3)cc2CC(=O)N([C@H](C)CO)C[C@@H]1C	0	0	0	0	0	-	-
COc1ccc(-c2sc3ccccc3c2/C=C/c2ccncc2)cc1	0	0	0	0	0	-	-
Cc1ccccc1N=C(c1ccccc1)C1C(=O)c2ccccc2C1=O	0	-	-	-	-	-	-
O=CNc1ccc2c3c(cccc13)-c1ccccc1-2	+	0	0	0	0	0	0
COc1ncc(-c2ccc(N3C(c4ccsc4)=Cc4ccc(F)cc4C3CC(=O)c3ccco3)cc2)cn1 (stereo not drawn)	0	-	-	-	-	-	-
C=CCn1c(=O)/c(=C/c2ccc(O)cc2)s/c1=C(/C#N)c1nnc2n1CCCCC2	0	0	0	0	0	-	-
CCC(=O)Oc1oc(-c2ccccc2)nc1C=Nc1ccc(C)cc1	0	0	0	0	0	-	-
c1cc2c(cc1NC1CCCCCC1)OCO2	+	0	0	0	0	0	0
Cc1c(C)c2c(OCC(=O)N[C@@H](Cc3ccccc3)C(=O)O)cc3c(c2oc1=O)CCC(C)(C)O3	0	0	0	0	0	0	0
Nc1cccc(-c2cc3ccccc3oc2=O)c1	0	0	0	0	0	-	-
O=C(COC(=O)Cc1ccc(S(=O)(=O)N2CCOCC2)s1)Nc1ccc([N+](=O)[O-])cc1	0	0	0	0	0	-	-
CCCCCCC1CCC(C(=O)Nn2c(C)nc3ccccc3c2=O)CC1 (stereo not drawn)	0	0	0	0	0	0	0
CCC(=O)Nc1cccc(NC(=O)CSc2nnc(C3CC3)n2C)c1	0	0	0	0	0	0	0
COc1ccc2c(c1)C(SCC(=O)NCCc1ccc(Cl)cc1)CC(C)(C)O2 (stereo not drawn)	+	0	0	0	0	-	-
Cc1ccc(NS(=O)(=O)c2cc3c4c(cccc4c2)C(=O)NC3=O)cc1C	+	0	0	0	0	0	0
Cc1cc(=O)n2[nH]c(-c3ccc(F)cc3)cc2n1	0	0	0	0	0	-	-
Cc1c(O)ccc2c(O)c(NC(=O)c3ccc4c(c3)CCC(C)(C)O4)c(=O)oc12	0	0	0	0	0	-	-
SMILES	Myeloid diff MLP	RTF Ca sens inh	CRFBP-R2 agonist	cardiac RTF act	CRFR2-BP antag	Myeloid diff	GFP autofluor
CCCn1ncc(CN2CCC(C(=O)Nc3cccc(-c4cccc(F)c4)c3)CC2)c1C	+	0	0	0	0	0	0
Oc1cc(-n2cccn2)c(O)cc1-n1cccn1	0	0	0	0	0	-	-
O=C(NCc1ccccn1)[C@@H]1CCCN1C(=O)[C@@H]1CCCN1C(=O)c1cccc(Cl)c1	0	-	-	-	-	0	0
CCN(CCO)Cc1csc2ccc(Br)cc12	0	0	0	0	0	-	-
O=C(CC1c2cc(F)ccc2C=C(c2ccsc2)N1c1ccc(C#CCCO)cc1)c1ccco1 (stereo not drawn)	0	-	-	-	-	0	0
O=C(COc1ccc(Br)cc1Cl)NC(=S)N1CCc2ccccc21	0	0	0	0	0	-	-
Cn1c(Cn2cnc(Cl)c2Cl)nc2ccccc21	0	0	0	0	0	0	0
O=c1[nH]c(CN2CCN(c3ccccc3)CC2)nc2scc(-c3ccccc3)c12	+	0	0	0	0	0	0
COc1cccc(NC(=O)Nc2ccncc2)c1	0	0	0	0	0	-	-
CC(=O)c1c(C)[nH]c(C(=O)CSc2nc3ccccc3c(=O)n2CCCN2CCOCC2)c1C	0	0	0	0	0	-	-
Cc1nc2c(oc3ccccc32)c(=O)o1	+	0	0	0	0	0	0
O=S(=O)(c1ccc2ccccc2c1)N1CCN(c2ccc(O)cc2)CC1	+	0	0	0	0	0	0
O=C(N/N=C/c1ccncc1)c1ccccc1OCc1ccc(Br)cc1	0	0	0	0	0	0	0
COC(=O)/C(=C(/F)Sc1cc(C)c(O)c(C)c1)C(F)(F)F	0	0	0	0	0	-	-
Cc1cn([C@H]2C[C@H](O)[C@@H](CCC(=O)NCCN3CCCCC3)O2)c(=O)[nH]c1=O	0	0	0	0	0	-	-
c1ccc(-c2noc(C34CC5CC(CC(C5)C3)C4)n2)cc1	0	0	0	0	0	-	-
C[C@H](O)[C@@H]1CN2CCc3c([nH]c4ccccc34)[C@@H]2C[C@@H]1N(C)C(=O)Nc1cccc2ccccc12	0	-	-	-	-	0	0
COc1ccc2c(c1)OC[C@H]1[C@H]2N2C(=O)c3cc(OC)ccc3NC(=O)[C@@]2(C)[C@H]1c1ccccc1	0	0	0	0	0	0	0
O=C(O)c1cccnc1Nc1ccc(Cl)cc1	+	0	0	0	0	+	0
Cc1c(C(=O)NCc2ccc3c(c2)OCCO3)sc(=O)n1Cc1ccccc1F	0	-	-	-	-	-	-
C=CCOc1ccc(CNc2ccc3[nH]c(=O)[nH]c3c2)cc1OC	0	0	0	0	0	-	-
COc1ccccc1CNC(=O)c1ccc(S(=O)(=O)N(C)C)cc1	0	0	0	0	0	0	0
Oc1oc(-c2ccco2)nc1C=Nc1ccccc1	0	0	0	0	0	0	0
O=C(c1ccccc1)c1ccccc1N1C(=O)C=CC1=O	0	0	0	0	0	-	-
CCOc1cccc(/C=N/Nc2ccc(S(=O)(=O)N(CC)CC)cn2)c1O	?	0	0	0	0	-	-

Compound activity as filed in PubChem BioAssay.
